# Measurements from PubChem BioAssay (NCI).
# The panel holds about 83,000 compounds, 20% with a hit somewhere; the sample as a whole holds those more often.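 Negative percent growth values reflect cell death: -40 means 40% of the cells present at the start died, and -100 means all died.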 Values without a mark were called inactive. The source made the active and inactive calls. Rule for the calls: active = growth percent below 10; inactive = the rest.
# Columns and labels:
# Test in all cases: NCI-60 one-dose screen, 48 h (100 = growth as untreated, 0 = no growth, -100 = all killed)
# Conditions in all cases: 10 µM unless noted
# NCI-H23 lung = tested on: NCI-H23 lung
# NCI-H226 lung = tested on: NCI-H226 lung
# NCI-H322M lung = tested on: NCI-H322M lung
# HOP-62 NSCLC = tested on: HOP-62 NSCLC
# NCI-H460 lung = tested on: NCI-H460 lung
# HOP-92 NSCLC = tested on: HOP-92 NSCLC
# NCI-H522 lung = tested on: NCI-H522 lung
# A549/ATCC NSCLC = tested on: A549/ATCC NSCLC
# 786-0 renal = tested on: 786-0 renal
# COLO 205 colon = tested on: COLO 205 colon
# DU-145 prostate = tested on: DU-145 prostate
# MALME-3M melanoma = tested on: MALME-3M melanoma
# MDA-MB-231 breast = tested on: MDA-MB-231 breast
# RXF 393 renal = tested on: RXF 393 renal
# SF-268 CNS = tested on: SF-268 CNS
# SF-295 CNS = tested on: SF-295 CNS
# SF-539 CNS = tested on: SF-539 CNS
# UACC-257 melanoma = tested on: UACC-257 melanoma
# K-562 leukemia = tested on: K-562 leukemia
# M14 melanoma = tested on: M14 melanoma
SMILES,growth (NCI-H23 lung),growth (NCI-H226 lung),growth (NCI-H322M lung),growth (HOP-62 NSCLC),growth (NCI-H460 lung),growth (HOP-92 NSCLC),growth (NCI-H522 lung),growth (A549/ATCC NSCLC),growth (786-0 renal),growth (COLO 205 colon),growth (DU-145 prostate),growth (MALME-3M melanoma),growth (MDA-MB-231 breast),growth (RXF 393 renal),growth (SF-268 CNS),growth (SF-295 CNS),growth (SF-539 CNS),growth (UACC-257 melanoma),growth (K-562 leukemia),growth (M14 melanoma)
C[C@@H]1CC[C@@H]2[C@@H]1[C@H](OC(=O)/C=C/c1ccccc1)[C@]1(C3CCCCC3)C[C@@H](NC(=O)CO)[C@@]2(C)O1,95.8%,102%,92.9%,112%,94.5%,94.4%,71.9%,101%,96.4%,109%,107%,99.2%,102%,53.2%,97.4%,112%,100%,110%,–,–
CC(=O)c1ccc2c(c1)CCN2,102%,102%,101%,96.8%,117%,82.5%,91%,98%,108%,102%,104%,–,96.1%,107%,98.9%,125%,101%,104%,111%,–
CN(C)CCC(O)(Cc1ccccc1)c1ccccc1 (stereo not drawn),100%,115%,120%,111%,112%,106%,116%,106%,105%,107%,–,114%,108%,117%,–,103%,103%,111%,103%,–
CCOC(=O)c1ccc(-c2ccc3cc(OC)ccc3c2)nc1C,93%,116%,90.3%,107%,103%,104%,72.7%,95.4%,85.7%,105%,103%,92.8%,104%,116%,96.4%,100%,98.9%,107%,–,–
COc1ccc(N(C)c2nc(Cl)nc3cnn(C)c23)cc1,34.4%,1% (active),34.1%,21.9%,7.51% (active),28.6%,-27.6% (active),10.8%,8.74% (active),-68.3% (active),7.13% (active),75.3%,19.2%,44.8%,29.1%,17.9%,-9.34% (active),38.1%,–,–
CCOC(=O)c1c(C)nc2c(c1N)/C(=C/c1ccc(OC)cc1)C(=O)N2Cc1ccc(F)cc1,-38.2% (active),8.52% (active),9.93% (active),-45.3% (active),2.95% (active),-55.6% (active),-69.6% (active),12%,-50.6% (active),–,-90.8% (active),-21.3% (active),-54.7% (active),-78.6% (active),-23.6% (active),-1.56% (active),-20.5% (active),-52.7% (active),4.12% (active),-56% (active)
CCCCNC(=O)c1cc(NCc2cc(O)ccc2O)ccc1O,93.4%,106%,91.3%,84.4%,106%,67.7%,-55.7% (active),77.1%,80.4%,108%,99.7%,108%,84%,83.7%,84.1%,101%,62.2%,68.9%,–,–
Cc1ccc(-n2nnc(C3=NCCc4c3[nH]c3ccc(Cl)cc43)c2C)cc1,80.6%,76.2%,85%,72.2%,72.5%,76.4%,30.9%,41.3%,78.2%,101%,87.3%,98.3%,80.4%,102%,80.6%,70.6%,92.9%,57.9%,–,–
Nc1c(-c2nc3ccccc3c(=O)[nH]2)nnn1-c1ccc(Cl)cc1,78.9%,102%,78.3%,57.2%,56.2%,101%,52.5%,40.6%,82.2%,98.6%,77.3%,83.3%,85%,81.9%,66.8%,73.6%,50.5%,84.8%,–,–
Cc1c2c(cn1Cc1ccccc1)CCc1cn(C)nc1-2,63.7%,95.3%,107%,92.1%,93.3%,40%,78.3%,89.8%,81.8%,–,111%,101%,89.5%,83.9%,102%,57.7%,83.1%,79.3%,58.1%,–
COc1cc2nc(Nc3ccc(F)cc3)nc(N)c2cc1OC,95.1%,81.7%,95.4%,112%,99.5%,63.9%,92%,92.6%,87.1%,–,93.5%,105%,81.7%,54.5%,90%,-2.33% (active),95.5%,102%,77.8%,107%
COc1cc(C(=O)Nc2cc(O)c(CC=C(C)C)c(O)c2)cc2c1O[C@]1(C)CC[C@@H](O)C(C)(C)[C@H]1C2,38.7%,47.6%,66.4%,6.01% (active),15.6%,-5.08% (active),10%,18.5%,-11.7% (active),-11.8% (active),42%,58.6%,24.1%,-18.5% (active),39.5%,-52.1% (active),-50.8% (active),27.2%,–,–
COc1ccc2cc(-c3ccc(C(=O)NN)c(C)n3)ccc2c1,95.5%,103%,94.6%,101%,104%,96.2%,69.8%,93.1%,95.1%,104%,103%,92.5%,97.4%,113%,91.9%,99%,103%,99.6%,–,–
O=C1C2=C(CCN(Cc3ccccc3)C2)N2CCN=C2N1Cc1ccc(C(F)(F)F)cc1,31%,25.9%,37.8%,31%,14.7%,18.8%,19.9%,27.6%,48.8%,–,33%,30.4%,-9.28% (active),54%,39.2%,-10.8% (active),40.8%,15.5%,29.4%,37.2%
O=[N+]([O-])c1ccc2[nH]cc(-c3c4ccsc4cc4[nH]c5ccc([N+](=O)[O-])cc5c34)c2c1,7.93% (active),-9.9% (active),20.4%,10.8%,4.39% (active),26.8%,-22.9% (active),5.78% (active),-44% (active),-50.3% (active),-14.3% (active),30.1%,-5.82% (active),-42.2% (active),19.3%,-4.03% (active),-44.9% (active),41.8%,–,–
CC1(C)N=C(N)N=C(N)N1c1ccc(Cl)c(Cl)c1,19.2%,52.1%,52.7%,16.4%,17%,72.3%,45.3%,30.1%,9.73% (active),–,46.5%,67.8%,68.4%,61.4%,42.9%,17.2%,13.4%,55.6%,23.6%,–
Cn1nnnc1-c1ccc(N)cc1,88.7%,107%,92.7%,95.9%,105%,96.3%,84.2%,95.6%,93.8%,110%,99%,99.1%,106%,111%,91.7%,98.1%,98.8%,106%,–,–
